TRAIL sens C8 = sensitizes caspase-8 expressing cells to TRAIL. 360,000 compounds, 1% hits. inhibition (viability loss, TRAIL sensitization), % at 10 µM. NB7+C8 cells + TRAIL, ATPlite viability luminescence. AID 624354;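 active means compounds causing at least 50% loss of cell viability in the single-dose screen, relative to plate controls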
PPC-1+TRAIL kill = PPC-1 cancer cell killing with TRAIL present; PPC-1 cells + TRAIL, ATPLite viability luminescence; cell killing (% activity), % at 4 µM or 5 µM; 220,000 compounds, 0.41% hits;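 active means cell killing above 50% in the first pass at 4 µM, then a duplicate retest at 5 µM averaging 50% or more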;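 further: plate controls were cells with TRAIL plus DMSO for no effect and medium-only wells lacking cells for full effect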
iPSC survival up = enhancers of human iPSC single-cell survival; survival enhancement, % at 20 µM; hiPSC single-cell survival, ATPlite luminescence; 100% = ROCK inhibitor wells, 0% = DMSO; AID 602274; 360,000 compounds, 0.044% hits; in the data active means survival enhancement above about 18%;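 further: cells exposed to compounds for 16 hours before the ATP read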
CF NFkB inh = cystic fibrosis NF-kB activation inhibition. AID 588850. 360,000 compounds, 0.86% hits. KKLEB NF-kB-GFP reporter, PAF-induced, GFP fluorescence overnight. inhibition, % at 5 µM;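 active means at least 50% inhibition at 5 µM, scaled per plate between neutral and stimulator controls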;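 further: PAF is a Pseudomonas aeruginosa culture filtrate used as stimulus; plate controls were PAF-stimulated DMSO wells for no effect and unstimulated DMSO wells for full effect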
KKLEB cytotox = CF airway cell cytotoxicity counter-screen | KKLEB CF airway cells viability, ATPlite luminescence, overnight; active compounds read low; cells stimulated with P. aeruginosa culture filtrate | 360,000 compounds, 0.36% hits | activity change (cytotoxicity), % at 5 µM | AID 602141;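 active means corrected activity change at or below -50% at 5 µM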
HIF-2a block = blocks HIF-2a reporter activity; 786-0 RCC cells HIF-2a reporter, luciferase luminescence, overnight; inhibition, % at 18.8 µM; 360,000 compounds, 0.72% hits;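 active means inhibition of the luminescence signal of 40% or more relative to plate controls, in a single-dose primary screen at 18.75 µM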
HIF-2a inh conf = HIF-2a inhibition, single concentration confirmation; shares compounds with HIF-2a block; 786-0 RCC cells, HIF-2a luciferase reporter luminescence, overnight; inhibition, % at 18.8 µM; 1,800 compounds, 56% hits; AID 651580;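 active means mean inhibition across four replicates of at least 40 percent at the single tested concentration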
HIF-1a counter = inhibits HIF-1a reporter, a counter-screen for HIF-2a inhibitors. MiaPaCa-2 HIF-1a luciferase reporter, desferoxamine, overnight. shares compounds with HIF-2a block. inhibition, % at 18.8 µM. AID 651589. 1,800 compounds, 72% hits;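 active means mean inhibition of the reporter signal across four replicates at the single tested dose of 50% or more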
Starred values were filed as active, the others as inactive; / = no result shown. Only some compounds are listed: those with a hit (about 2.2% of all), similar ones and a draw of the others.

SMILES	TRAIL sens C8	PPC-1+TRAIL kill	iPSC survival up	CF NFkB inh	KKLEB cytotox	HIF-2a block	HIF-2a inh conf	HIF-1a counter
CCOC(=O)[C@]12Cc3cc(Cl)ccc3[C@H]1N(C1CCCCC1)C(=O)c1ccccc12	96*	/	-2	/	/	85*	97*	105*
COC(=O)C1=C(c2ccc3ccccc3c2)C[C@@H]2CC[C@H]1N2C(=O)NCCNC(C)=O	7	/	5	-6	6	12	/	/
COc1ccc(CN2Cc3cnnn3-c3ccccc3C2C#N)cc1 (stereo not given)	48	/	1	7	-3	90*	96*	105*
COC(=O)C1=C(C(=O)OC)C2OC1c1cc3ccccc3cc12	-7	/	-4	42	-18	86*	84*	59*
COc1ccc(CN2Cc3cc(-c4cccc(F)c4)ccc3-n3nncc3C2)cc1	-6	/	-2	-8	12	-6	/	/
O=c1c2ccccc2nc(/C=C/c2ccc([N+](=O)[O-])o2)n1-c1ccc(O)cc1	-14	3	-1	12	1	67*	2	105*
O=[N+]([O-])c1ccc(N2CCOCC2)c2c1no[n+]2[O-]	94*	/	-6	84*	-92*	69*	58*	101*
CC12CC[C@H]3[C@@H](CCC4(O)C[C@H](O)CCC34/C=N/NC(=O)c3ccccc3Cl)C1(O)CCC2C1=CC(=O)OC1 (stereo not given in full)	8	3	0	-3	-2	9	/	/
COC(=O)C1=C(c2cccc(OCc3ccccc3)c2)C[C@@H]2CC[C@H]1N2C(=O)NCc1ccc(C(F)(F)F)cc1	21	/	0	29	-6	5	/	/
COC(=O)[C@@H]1[C@@H](C(=O)OC)C2(c3ccccc3-c3ccccc32)N(c2ccc(Cl)cc2)N1C#N	92*	26	-3	92*	-75*	94*	92*	106*
C=CCOC(=O)N1Cc2ccccc2-n2nncc2C1	0	/	0	-22	7	5	/	/
CCN1C[C@@]2(COC)C3[C@@H](OC)[C@H]4[C@@H]1[C@@]3(C1C[C@H]3[C@H](OC(=O)c5ccccc5)C1[C@]4(OC(C)=O)C[C@H]3OC)[C@@H](OC)C[C@H]2O (stereo not given in full)	-13	/	0	-8	8	20	/	/
C[C@@H]1CN([C@H](C)CO)C(=O)CCCn2nncc2CO[C@@H]1CN(C)C(=O)Oc1cccc2ccccc12	-10	/	2	-3	11	-12	/	/
CC12CCC3C(CCC4(O)CC(O)CCC34C=NO)C1(O)CCC2C1=COC(=O)C1 (stereo not given)	69*	/	-2	85*	-48	74*	25	102*
COc1ccc(C2CN(C)CC2C(=O)c2ccc(C)cc2)cc1Cl (stereo not given)	-1	18	0	-2	2	10	/	/
CCCCCN1C(=O)c2cc(OC)ccc2[C@@]2(C(=O)OCC)Cc3cc(Cl)ccc3[C@@H]12	85*	/	-2	/	/	80*	97*	105*
NS(=O)(=O)c1ccc(N2CCNCC2)cc1	-2	16	2	22	0	15	/	/
O=[N+]([O-])c1ccc(N2CCOCC2)c2cccnc12	-12	-9	0	7	-5	11	/	/

High-throughput results deposited in PubChem BioAssay by Sanford-Burnham Center for Chemical Genomics.
